Results published in PubChem BioAssay (Tox21).
Several values for one entry are separate records, joined by “and”; a condition that tells them apart may be missing. Equal entries are not always repeated. Inconclusive results are not listed. Where a call stands in place of a potency, no number is given. Where a structure was tested more than once in an assay, its records may differ in their call. Activity calls are given as the source filed them. Unless noted, calls follow the shape of the dose curve; as a rule, active = well fitted curve in the direction sought with a large enough effect in the repeat runs; inconclusive = weak or mixed curves; inactive = no such curve, though single readings can be large; an effect the other way counts as inactive or inconclusive.

How the values were obtained:
[1] = qHTS assay to identify small molecule agonists of the RXR signaling pathway - cell viability counter screen (AID 1159529); also: nearly all actives have a fitted effect of over 50% in size; also: potency is read from the fitted curve at half-maximal effect
Summary of the method: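 Same-well viability check after the LiveBLAzer FRET read: CellTiter-Glo added, luminescence measured after 30 min at room temperature. Reporter HEK 293T cells had been treated with compounds for 16 hr following a 5 hr preincubation.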

[2] = qHTS assay to identify small molecule antagonists of the retinoid acid receptor (RAR) signaling pathway - cell viability counter screen (AID 1159551); also: nearly all actives have a fitted effect of over 35% in size
Summary of the method: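 Following overnight attachment, C3RL4 reporter cells received DMSO-dissolved compounds and then retinol (1 uM final). Six hours later at 37 C, ATP content was measured by CellTiter-Glo luminescence.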

[3] = qHTS assay to identify small molecule antagonists of the retinoic acid receptor (RAR) signaling pathway (AID 1159552; also: nearly all actives have a fitted effect of over 50% in size)
Summary of the method: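 Readout: luciferase luminescence, 30 min post-reagent at RT. Setup: C3RL4 RARE reporter cells, compounds plus retinol 1 uM final, 6 hr incubation at 37 C and 5% CO2.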

[4] = qHTS assay to identify small molecule agonists of the retinoic acid receptor (RAR) signaling pathway (AID 1159553); conditions: C3RL4 RARE luciferase reporter, agonist, 6 h; activation: at 73.3 µM (top of the series) unless noted; also: potency is read from the fitted curve at half-maximal effect
Summary of the method: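 Cell line C3RL4, RARE luciferase reporter. Treatment: compounds in DMSO, 6 hr, 37 C, 5% CO2, after overnight plating. Detection: luminescence, 30 min RT after reagent.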

[5] = qHTS assay to identify small molecule antagonists of the estrogen related receptor (ERR) signaling pathway from Tox21 library - cell viability counter screen (AID 1224834); also: nearly all actives have a fitted effect of over 30% in size; also: potency is read from the fitted curve at half-maximal effect
Summary of the method: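 Viability readout (CellTiter-Fluor fluorescence, 30 min at 37 C) multiplexed with the ERR assay; cells treated 17.5 h at 37 C with compounds delivered in DMSO.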

[6] = biological target: Luciferin 4-monooxygenase (Photinus pyralis) (UniProt P08659); experiment: qHTS assay to identify small molecule inhibitors of firefly luciferase (AID 1224835); also: nearly all actives have a fitted effect of over 25% in size
Chain of Luciferin 4-monooxygenase (Photinus pyralis) (P08659 whole entry, looked up): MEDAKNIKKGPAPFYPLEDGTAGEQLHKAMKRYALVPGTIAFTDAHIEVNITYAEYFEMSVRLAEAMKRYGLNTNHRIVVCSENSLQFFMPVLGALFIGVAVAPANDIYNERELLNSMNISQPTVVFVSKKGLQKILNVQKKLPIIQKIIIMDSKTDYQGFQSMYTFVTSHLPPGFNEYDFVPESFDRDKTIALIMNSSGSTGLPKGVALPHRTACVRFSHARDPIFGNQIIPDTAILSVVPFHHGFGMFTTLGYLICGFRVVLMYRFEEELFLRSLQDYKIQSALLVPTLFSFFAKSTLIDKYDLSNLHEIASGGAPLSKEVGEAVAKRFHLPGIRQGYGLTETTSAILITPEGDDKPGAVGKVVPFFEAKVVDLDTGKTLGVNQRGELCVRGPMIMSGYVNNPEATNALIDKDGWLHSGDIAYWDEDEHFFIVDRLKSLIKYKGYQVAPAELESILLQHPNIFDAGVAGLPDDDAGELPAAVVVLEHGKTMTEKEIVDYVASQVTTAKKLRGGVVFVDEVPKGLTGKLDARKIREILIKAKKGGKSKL
Summary of the method: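 Quantitative HTS format; KM concentrations of both substrates. Purified P. pyralis FLuc activity quantified from luminescence images.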

[7] = qHTS assay to identify small molecule agonists of the constitutive androstane receptor (CAR) signaling pathway - cell viability counter screen (AID 1224836); also: nearly all actives have a fitted effect of over 45% in size
Summary of the method: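 Compound titrations (15 concentrations) went onto HepG2-CYP2B6-hCAR cells 4 h after seeding, alongside PK11195 at a final 0.75 uM; a 23 h, 37 C/5% CO2 incubation preceded CellTiter-Fluor viability measurement.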

[8] = qHTS assay to identify small molecule antagonists of the constitutive androstane receptor (CAR) signaling pathway - cell viability counter screen (AID 1224837); also: nearly all actives have a fitted effect of over 45% in size
Summary of the method: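 Fluorescence from CellTiter-Fluor served as the viability signal. Human hepatoma HepG2 cells stably bearing hCAR and CYP2B6-2.2kb received compound plus CITCO (50 nM final) for 23 hr.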

[9] = biological target: Nuclear receptor subfamily 1 group I member 3 (Homo sapiens) (UniProt Q14994); experiment: qHTS assay to identify small molecule antagonists of the constitutive androstane receptor (CAR) signaling pathway (AID 1224838);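 also: HepG2 cells stably expressing hCAR with CYP2B6 luciferase reporter stimulated by CITCO; nearly all actives have a fitted effect of over 40% in size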
Chain of Nuclear receptor subfamily 1 group I member 3 (Homo sapiens) (Q14994 whole entry, looked up): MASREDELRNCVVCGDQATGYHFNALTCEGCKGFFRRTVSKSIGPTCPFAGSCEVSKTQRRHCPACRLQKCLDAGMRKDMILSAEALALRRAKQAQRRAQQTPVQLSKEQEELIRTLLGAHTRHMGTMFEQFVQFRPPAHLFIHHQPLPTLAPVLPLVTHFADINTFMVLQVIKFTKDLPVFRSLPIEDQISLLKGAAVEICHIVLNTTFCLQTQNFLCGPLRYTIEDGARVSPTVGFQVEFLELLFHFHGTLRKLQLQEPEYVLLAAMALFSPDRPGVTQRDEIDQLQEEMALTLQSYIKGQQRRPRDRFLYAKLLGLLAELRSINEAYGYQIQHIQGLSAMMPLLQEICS
Summary of the method: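 Quantitative HTS in double-stable HepG2-CYP2B6-hCAR cells. After 4 h plating, cells get compound (15 concentrations) and CITCO at 50 nM final, incubate 24 h at 37 C, then ONE-Glo luminescence is read.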

[10] = biological target: Nuclear receptor subfamily 1 group I member 3 (Homo sapiens) (UniProt Q14994); experiment: qHTS assay to identify small molecule agonists of the constitutive androstane receptor (CAR) signaling pathway (AID 1224839); also: nearly all actives have a fitted effect of over 15% in size; also: potency is read from the fitted curve at half-maximal effect;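 as to activation: HepG2 cells stably carrying human CAR and a CYP2B6 luciferase reporter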
Summary of the method: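 In this screen, CAR-driven CYP2B6 promoter activity is measured by luminescence in HepG2-CYP2B6-hCAR cells after 24 h with test compounds and 0.75 uM PK11195 (final concentration).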

[11] = qHTS assay to identify small molecule antagonists of the estrogen related receptor signaling pathway with the pleiotropic PPARgamma coactivator (PGC) from Tox21 10K library - cell viability counter screen (AID 1224840; active = well fitted cell-killing curve with a large enough effect in the repeat runs, not every such curve was filed as active; also: nearly all actives have a fitted effect of over 40% in size)
Summary of the method: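 Compounds in DMSO, alongside positive and negative controls, were pinned onto PGC/ERR cells (2,000 per well). Exposure lasted 17.5 hours at 37 C, followed by a 30-minute CellTiter-Fluor incubation and fluorescence reading.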

[12] = qHTS assay to identify small molecule antagonists of the estrogen related receptor signaling pathway with the pleiotropic PPARgamma coactivator (PGC) from Tox21 10K library (AID 1224841; call rule not given here; also: actives are mostly falling curves and most rising ones were filed inactive; nearly all actives have a fitted effect of over 50% in size; also: potency is read from the fitted curve at half-maximal effect)
Summary of the method: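 Compound exposure ran 18 hours at 37 C in PGC/ERR cells (2,000/well) that had first rested 6 hours in a 37 C/5% CO2 incubator. Luciferase activity was then detected with One-Glo after a 30-minute room-temperature step.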

[13] = qHTS assay to identify small molecule agonists of the estrogen related receptor signaling pathway with the pleiotropic PPARgamma coactivator (PGC) from Tox21 10K library (AID 1224842); also: nearly all actives have a fitted effect of over 15% in size
Summary of the method: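 PGC/ERR reporter cells (NTP line) were seeded 2,000 per well, rested 6 h at 37 C/5% CO2, then pin-dosed with compounds in DMSO for 18 h at 37 C; luciferase read by One-Glo luminescence after 30 min at room temperature.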

[14] = biological target: Thyrotropin receptor (Homo sapiens) (UniProt P16473); experiment: qHTS assay to identify small molecule agonists of the thyroid stimulating hormone receptor (TSHR) signaling pathway (AID 1224843; calls by dose curve; also: nearly all actives have a fitted effect of over 45% in size)
Chain of Thyrotropin receptor (Homo sapiens) (P16473 whole entry, looked up): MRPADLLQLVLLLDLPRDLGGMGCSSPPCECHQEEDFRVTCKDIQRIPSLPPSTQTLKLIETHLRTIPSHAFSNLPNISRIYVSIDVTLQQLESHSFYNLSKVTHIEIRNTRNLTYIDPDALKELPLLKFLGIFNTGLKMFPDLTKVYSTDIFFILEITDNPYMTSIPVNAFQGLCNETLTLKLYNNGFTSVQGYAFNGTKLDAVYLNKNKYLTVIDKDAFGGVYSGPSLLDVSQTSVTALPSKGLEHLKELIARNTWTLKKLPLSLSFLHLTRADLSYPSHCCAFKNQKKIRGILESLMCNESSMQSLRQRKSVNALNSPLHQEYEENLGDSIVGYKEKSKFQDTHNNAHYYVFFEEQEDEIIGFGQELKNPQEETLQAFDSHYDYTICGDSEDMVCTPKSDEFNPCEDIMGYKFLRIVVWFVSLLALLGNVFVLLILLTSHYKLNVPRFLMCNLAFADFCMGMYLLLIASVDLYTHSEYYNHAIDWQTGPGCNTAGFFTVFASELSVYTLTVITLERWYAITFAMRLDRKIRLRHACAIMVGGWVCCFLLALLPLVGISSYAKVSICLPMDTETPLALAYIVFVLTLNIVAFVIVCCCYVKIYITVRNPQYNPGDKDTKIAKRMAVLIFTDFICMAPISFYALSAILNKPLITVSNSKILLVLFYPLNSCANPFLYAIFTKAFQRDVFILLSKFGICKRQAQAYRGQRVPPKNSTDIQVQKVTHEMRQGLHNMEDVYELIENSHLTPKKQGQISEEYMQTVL
Summary of the method: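 Cell line HEK293 with TSHR; density 800/well. Exposure 30 min RT. Readout HTRF cAMP (cAMP-d2/anti-cAMP-cryptate), 1 h RT before reading.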

[15] = qHTS assay to identify small molecule antagonists of the estrogen related receptor (ERR) signaling pathway - cell viability counter screen (AID 1224818);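 also: viability measured after 17.5 h of compound exposure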
Summary of the method: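 Here, ERR cells are plated at 2,000 cells per well, allowed 6 h to attach, and treated with compounds in DMSO for 17.5 h at 37 C. CellTiter-Fluor is then added and fluorescence read after 30 min.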

[16] = qHTS assay to identify small molecule antagonists of the estrogen related receptor (ERR) signaling pathway (AID 1224819;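 also: luminescence from an ERR-driven luciferase reporter measured with One-Glo reagent; nearly all actives have a fitted effect of over 50% in size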)
Summary of the method: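 LOPAC library screened for antagonism as reduced One-Glo luminescence in ERR reporter cells (2,000/well). Compounds were added after 6 h pre-incubation and left 18 h at 37C; reading followed a 30 min room-temperature reagent step.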

[17] = qHTS assay to identify small molecule agonists of the estrogen related receptor (ERR) signaling pathway (AID 1224820)
Summary of the method: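 ERR reporter cell line (from NTP), 2,000 cells/well, incubated 6 h before compound addition, then 18 h at 37 C. Luminescence measured 30 min after One-Glo reagent at room temperature.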

[18] = test system: estrogen-related receptor alpha (ERRalpha) with PGC-1alpha coactivator, human; experiment: qHTS assay to identify small molecule antagonists of the estrogen related receptor signaling pathway with the pleiotropic PPARgamma coactivator (PGC) (AID 1224821; calls by dose curve)
Summary of the method: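 PGC/ERR reporter cell line, plated 6 h before compound addition, then exposed 18 h at 37 °C. Luciferase activity read by luminescence 30 min after One-Glo addition; decrease indicates antagonism.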

[19] = qHTS assay to identify small molecule antagonists of the estrogen related receptor signaling pathway with the pleiotropic PPARgamma coactivator (PGC) cell viability counter screen (AID 1224822;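 also: viability read after 17.5 h compound exposure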)
Summary of the method: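 qHTS format, DMSO compound stocks pin-transferred onto PGC/ERR cells 6 h after plating; 17.5 h exposure at 37 C, then CellTiter-Fluor fluorescence.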

[20] = qHTS assay to identify small molecule agonists of the estrogen related receptor signaling pathway with the pleiotropic PPARgamma coactivator (PGC) (AID 1224823)
Summary of the method: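 PGC/ERR reporter cells seeded 6 h, then exposed to compounds (23 nL in DMSO) for 18 h at 37 C. One-Glo luciferase luminescence read after 30 min at room temperature.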

SMILES	Potency [1]	Potency [2]	Potency [3]	Potency [4]	Potency [5]	Potency [6]	Potency [7]	Potency [8]	Potency [9]	Potency [10]	Potency [11]	Potency [12]	Potency [13]	Potency [14]	outcome [15]	Potency [16]	outcome [17]	Potency [18]	Potency [19]	outcome [20]
O=P(OCCCl)(OCCCl)OCCCl	inactive	inactive	inactive	inactive	inactive	inactive	inactive	inactive	inactive	inactive	inactive	4.81 µM (active) and inactive	inactive							
Clc1cccc(Cl)c1	inactive	inactive	inactive	inactive	inactive	inactive	inactive	inactive	inactive	inactive		inactive	inactive	inactive						
Brc1ccc(Br)cc1	inactive	inactive	inactive	inactive	inactive	inactive	inactive	inactive	inactive	inactive		inactive	inactive	inactive						
CCCCSP(=O)(SCCCC)SCCCC	inactive	inactive	inactive	inactive	inactive	inactive	inactive	inactive	inactive	23.8 µM (active) and 8.63 µM (active)	inactive									
CC1(C)Cc2cccc(O)c2O1	inactive	inactive	inactive	inactive	inactive	inactive		inactive	inactive	inactive	inactive			inactive						
COP(=S)(OC)Oc1ccc(S(=O)(=O)N(C)C)cc1	inactive	inactive	inactive	inactive	inactive	inactive	inactive	inactive	inactive	inactive		inactive	inactive	inactive						
CC(C)COC(=O)c1ccccc1C(=O)OCC(C)C	inactive	inactive	inactive	inactive	inactive	inactive	inactive	inactive			inactive			inactive						
ClCC(Cl)CCl	inactive	inactive	inactive	inactive	inactive	inactive	inactive	inactive	inactive	inactive		inactive	inactive	inactive						
CCCCCCCCCc1ccc(O)cc1	55.5 µM (active)	inactive	inactive	19.5 µM (active)	61.8 µM (active)	inactive	inactive	inactive	inactive					inactive						
O=NN1CCOCC1	inactive	inactive	inactive	inactive	inactive	inactive	inactive	inactive						inactive						
CNC(=O)Oc1cccc2c1OC(C)(C)C2	inactive	inactive	inactive	inactive	inactive	inactive		inactive	inactive	inactive	inactive	inactive	inactive	inactive						
COC(=O)Nc1nc2ccccc2[nH]1	inactive	inactive	inactive	inactive	inactive	inactive	inactive	inactive	inactive		inactive			inactive						
COc1ccc(O)c(C(C)(C)C)c1	inactive	inactive	inactive	inactive	inactive	inactive	inactive	inactive	inactive	inactive	inactive									
C=C(C)C#N	inactive	inactive	inactive	inactive	inactive	inactive	inactive	inactive	inactive	inactive				inactive						
O=C(O)c1nn(Cc2ccc(Cl)cc2Cl)c2ccccc12	inactive	inactive	inactive	inactive	inactive	inactive		inactive	inactive	inactive	inactive	68.1 µM (active) and inactive	inactive	inactive	inactive	inactive	inactive	inactive	inactive	inactive
O=C1CCCO1	inactive	inactive	inactive	inactive	inactive	inactive	inactive	inactive	inactive	inactive	inactive	inactive	inactive	inactive						
OCCOCCO	inactive	inactive	inactive	inactive	inactive	inactive	inactive	inactive	inactive	inactive	inactive									
O=C1Nc2ccc(Cl)cc2C(c2ccccc2)=NC1O (centres undefined)	inactive	inactive	inactive	inactive	inactive	inactive	inactive	inactive	inactive	inactive		inactive	inactive	inactive						
